Reference: the supplement of paper PMC10849652
About 7,900 targets were measured; listed, in parts, are those with a hit and a random draw of the rest. About 0.6% of all pairs of compound and target were hits.

Compound: CC[C@@H]1C(=O)N(C)c2cnc(Nc3ccc(C(=O)NC4CCN(C)CC4)cc3OC)nc2N1C1CCCC1
Assay: log2 fold change, soluble protein after heating vs DMSO (PISA); higher = thermal stabilisation; K562 cells, 10 uM, 30 min; active = over 0.2 and 3.5 SD of the protein, either way, in both replicates (recomputed)
Method in brief: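 Soluble protein was quantified by TMTpro 16plex LC-MS/MS after channel sums were equalised. It was obtained as the supernatant after 21,000xg for 90 min from pooled aliquots of K562 cells (2×10^6 cells/mL, 10 μM compound, 30 min) heated for 3 min across 48°C-58°C and extracted in PBS with 0.5% NP-40 at 4°C. Thermal stability values are relative to control samples and come from duplicates. They are given as log2 fold changes.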

UniProt Q504Q3, sequence (Q504Q3 whole entry, looked up): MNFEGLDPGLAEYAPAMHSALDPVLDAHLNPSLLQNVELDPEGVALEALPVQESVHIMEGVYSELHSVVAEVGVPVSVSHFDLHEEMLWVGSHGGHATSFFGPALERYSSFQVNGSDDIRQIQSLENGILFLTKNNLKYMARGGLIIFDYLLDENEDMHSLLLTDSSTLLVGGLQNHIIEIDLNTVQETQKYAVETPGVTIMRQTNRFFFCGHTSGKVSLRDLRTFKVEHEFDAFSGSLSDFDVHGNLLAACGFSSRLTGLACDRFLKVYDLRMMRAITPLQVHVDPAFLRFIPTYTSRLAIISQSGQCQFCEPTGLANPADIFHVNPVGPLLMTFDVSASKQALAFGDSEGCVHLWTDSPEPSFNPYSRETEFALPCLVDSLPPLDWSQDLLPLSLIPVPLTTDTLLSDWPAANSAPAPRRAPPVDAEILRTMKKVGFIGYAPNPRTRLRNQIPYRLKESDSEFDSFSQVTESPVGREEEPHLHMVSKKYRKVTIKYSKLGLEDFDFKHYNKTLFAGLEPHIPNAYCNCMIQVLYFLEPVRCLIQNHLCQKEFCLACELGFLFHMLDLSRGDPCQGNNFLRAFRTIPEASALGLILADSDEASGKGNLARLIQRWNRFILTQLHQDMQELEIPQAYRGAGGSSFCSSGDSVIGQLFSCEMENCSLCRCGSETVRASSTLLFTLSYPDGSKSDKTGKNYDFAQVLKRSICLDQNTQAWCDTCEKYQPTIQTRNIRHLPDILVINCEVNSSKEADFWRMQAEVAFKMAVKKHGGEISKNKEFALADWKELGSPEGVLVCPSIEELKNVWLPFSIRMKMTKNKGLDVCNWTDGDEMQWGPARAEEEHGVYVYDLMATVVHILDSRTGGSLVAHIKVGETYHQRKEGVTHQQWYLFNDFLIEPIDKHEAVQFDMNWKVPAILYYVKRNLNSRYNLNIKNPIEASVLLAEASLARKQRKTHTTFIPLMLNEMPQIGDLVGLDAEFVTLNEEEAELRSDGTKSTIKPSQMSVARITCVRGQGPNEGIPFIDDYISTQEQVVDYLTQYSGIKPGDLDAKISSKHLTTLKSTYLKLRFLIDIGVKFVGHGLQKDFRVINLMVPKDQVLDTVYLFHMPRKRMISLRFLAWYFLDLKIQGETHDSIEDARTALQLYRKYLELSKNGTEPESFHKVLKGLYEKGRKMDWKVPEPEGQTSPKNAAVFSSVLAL
UniProt Q14442, sequence (Q14442 whole entry, looked up): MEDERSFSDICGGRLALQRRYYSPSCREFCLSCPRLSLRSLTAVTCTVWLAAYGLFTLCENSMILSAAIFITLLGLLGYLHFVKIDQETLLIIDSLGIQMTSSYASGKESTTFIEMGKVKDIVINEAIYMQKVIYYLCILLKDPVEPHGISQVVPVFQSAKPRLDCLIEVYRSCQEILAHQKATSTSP
UniProt Q02156, sequence (Q02156 whole entry, looked up): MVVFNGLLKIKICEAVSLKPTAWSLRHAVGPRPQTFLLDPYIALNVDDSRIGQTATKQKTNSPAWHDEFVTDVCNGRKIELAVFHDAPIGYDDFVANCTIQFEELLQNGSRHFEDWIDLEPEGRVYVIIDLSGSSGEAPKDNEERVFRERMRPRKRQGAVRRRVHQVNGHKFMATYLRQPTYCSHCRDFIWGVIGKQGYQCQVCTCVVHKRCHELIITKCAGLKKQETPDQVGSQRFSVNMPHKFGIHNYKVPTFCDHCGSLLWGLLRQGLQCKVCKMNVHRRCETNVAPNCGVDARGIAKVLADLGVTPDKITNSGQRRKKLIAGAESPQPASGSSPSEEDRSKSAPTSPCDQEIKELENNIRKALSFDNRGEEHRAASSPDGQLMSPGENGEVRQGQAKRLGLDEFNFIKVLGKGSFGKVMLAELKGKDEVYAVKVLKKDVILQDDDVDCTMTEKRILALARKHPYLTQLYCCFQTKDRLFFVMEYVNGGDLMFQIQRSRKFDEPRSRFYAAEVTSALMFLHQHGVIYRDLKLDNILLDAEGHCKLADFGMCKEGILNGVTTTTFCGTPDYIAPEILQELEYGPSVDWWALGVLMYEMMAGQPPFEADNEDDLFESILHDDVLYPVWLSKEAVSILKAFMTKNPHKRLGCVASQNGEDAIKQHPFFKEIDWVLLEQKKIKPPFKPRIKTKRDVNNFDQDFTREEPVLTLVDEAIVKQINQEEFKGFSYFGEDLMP
UniProt P60484, sequence (P60484 whole entry, looked up): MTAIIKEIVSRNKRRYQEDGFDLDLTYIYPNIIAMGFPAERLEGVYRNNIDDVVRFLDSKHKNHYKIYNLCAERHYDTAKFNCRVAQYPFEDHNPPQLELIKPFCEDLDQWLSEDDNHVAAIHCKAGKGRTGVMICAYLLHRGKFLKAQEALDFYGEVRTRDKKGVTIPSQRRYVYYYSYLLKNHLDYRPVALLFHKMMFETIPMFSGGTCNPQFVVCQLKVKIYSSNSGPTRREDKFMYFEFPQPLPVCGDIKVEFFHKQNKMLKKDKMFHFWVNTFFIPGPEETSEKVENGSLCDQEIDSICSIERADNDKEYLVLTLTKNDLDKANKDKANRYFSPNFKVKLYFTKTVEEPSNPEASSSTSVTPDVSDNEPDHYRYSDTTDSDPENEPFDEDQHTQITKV
UniProt Q96RV3, sequence (Q96RV3 whole entry, looked up): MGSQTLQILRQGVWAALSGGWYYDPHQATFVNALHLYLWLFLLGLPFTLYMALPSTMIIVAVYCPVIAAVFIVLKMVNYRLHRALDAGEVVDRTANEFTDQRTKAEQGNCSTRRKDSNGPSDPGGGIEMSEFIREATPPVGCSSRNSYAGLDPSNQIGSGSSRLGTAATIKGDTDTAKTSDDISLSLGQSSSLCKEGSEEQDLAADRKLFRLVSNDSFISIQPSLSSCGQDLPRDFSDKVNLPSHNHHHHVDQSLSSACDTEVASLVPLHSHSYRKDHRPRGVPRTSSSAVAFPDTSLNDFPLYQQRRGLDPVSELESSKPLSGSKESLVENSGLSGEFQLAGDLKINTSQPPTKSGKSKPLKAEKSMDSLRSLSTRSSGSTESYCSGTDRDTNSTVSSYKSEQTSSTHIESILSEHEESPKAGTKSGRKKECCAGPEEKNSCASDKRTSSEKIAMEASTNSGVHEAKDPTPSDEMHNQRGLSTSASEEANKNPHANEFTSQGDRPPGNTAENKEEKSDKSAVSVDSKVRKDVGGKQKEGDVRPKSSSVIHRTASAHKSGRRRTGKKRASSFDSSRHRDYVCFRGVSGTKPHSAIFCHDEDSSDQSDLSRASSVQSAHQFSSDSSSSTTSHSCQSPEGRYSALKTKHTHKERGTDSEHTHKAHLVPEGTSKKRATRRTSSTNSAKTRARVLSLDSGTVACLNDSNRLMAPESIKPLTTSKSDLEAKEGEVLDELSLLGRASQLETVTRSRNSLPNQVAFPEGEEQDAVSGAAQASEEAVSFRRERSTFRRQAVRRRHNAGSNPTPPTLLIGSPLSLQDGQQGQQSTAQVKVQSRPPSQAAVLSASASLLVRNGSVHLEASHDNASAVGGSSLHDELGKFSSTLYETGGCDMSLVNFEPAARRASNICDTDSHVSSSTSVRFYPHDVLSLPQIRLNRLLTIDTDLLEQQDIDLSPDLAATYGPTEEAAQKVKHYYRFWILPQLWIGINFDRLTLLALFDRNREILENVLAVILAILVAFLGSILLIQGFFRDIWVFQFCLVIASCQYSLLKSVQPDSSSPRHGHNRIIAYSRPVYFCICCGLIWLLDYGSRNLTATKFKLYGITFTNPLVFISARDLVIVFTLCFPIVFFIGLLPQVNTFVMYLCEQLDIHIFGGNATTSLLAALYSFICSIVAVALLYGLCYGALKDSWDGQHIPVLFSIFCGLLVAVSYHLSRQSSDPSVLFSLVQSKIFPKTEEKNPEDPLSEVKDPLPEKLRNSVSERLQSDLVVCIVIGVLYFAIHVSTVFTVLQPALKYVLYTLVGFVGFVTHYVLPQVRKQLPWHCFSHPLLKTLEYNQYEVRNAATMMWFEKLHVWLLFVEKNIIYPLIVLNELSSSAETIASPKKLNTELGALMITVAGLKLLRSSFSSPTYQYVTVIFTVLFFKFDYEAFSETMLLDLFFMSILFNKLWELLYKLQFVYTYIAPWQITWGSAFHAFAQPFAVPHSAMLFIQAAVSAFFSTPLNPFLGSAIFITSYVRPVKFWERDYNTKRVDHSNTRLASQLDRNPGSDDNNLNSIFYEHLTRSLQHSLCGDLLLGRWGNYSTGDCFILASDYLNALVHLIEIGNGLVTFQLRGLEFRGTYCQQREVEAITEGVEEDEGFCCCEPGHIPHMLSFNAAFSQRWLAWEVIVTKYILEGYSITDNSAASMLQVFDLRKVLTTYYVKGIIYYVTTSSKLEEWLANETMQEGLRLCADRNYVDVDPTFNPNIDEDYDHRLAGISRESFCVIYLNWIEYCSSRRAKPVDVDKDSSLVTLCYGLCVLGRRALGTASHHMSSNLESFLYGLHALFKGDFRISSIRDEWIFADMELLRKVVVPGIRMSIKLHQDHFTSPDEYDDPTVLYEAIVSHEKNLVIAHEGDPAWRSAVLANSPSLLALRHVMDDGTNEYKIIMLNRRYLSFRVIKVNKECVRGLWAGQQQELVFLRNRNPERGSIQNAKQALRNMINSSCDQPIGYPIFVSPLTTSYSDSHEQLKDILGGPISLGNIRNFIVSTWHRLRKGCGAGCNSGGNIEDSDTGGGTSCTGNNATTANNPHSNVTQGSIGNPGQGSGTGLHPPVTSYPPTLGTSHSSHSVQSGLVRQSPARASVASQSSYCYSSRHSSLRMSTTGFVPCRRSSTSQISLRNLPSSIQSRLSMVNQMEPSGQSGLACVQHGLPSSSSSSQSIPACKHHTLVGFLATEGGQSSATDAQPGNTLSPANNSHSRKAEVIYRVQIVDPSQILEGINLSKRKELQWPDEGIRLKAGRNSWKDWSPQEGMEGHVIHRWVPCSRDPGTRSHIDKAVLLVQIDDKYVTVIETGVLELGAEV
UniProt P28065, sequence (P28065 whole entry, looked up): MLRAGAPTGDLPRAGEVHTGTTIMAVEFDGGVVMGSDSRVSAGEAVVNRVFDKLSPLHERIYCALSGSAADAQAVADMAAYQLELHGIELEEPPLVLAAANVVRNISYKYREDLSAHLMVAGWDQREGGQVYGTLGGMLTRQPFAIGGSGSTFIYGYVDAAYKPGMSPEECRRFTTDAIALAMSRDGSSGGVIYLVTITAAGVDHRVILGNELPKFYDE

log2 fold change, inactive:
PCNX1 (UniProt Q96RV3) 0.331
PCBP2 (UniProt F8VRH0) -0.005
PPP2R5B (UniProt Q15173) -0.348
PTEN isoform 2 (UniProt P60484) 0.024
PHLDB1 isoform 2 (UniProt Q86UU1) -0.03
PHC3 isoform 7 (UniProt Q8NDX5) 0.076
PPP2R5C isoform 2 (UniProt Q13362) -0.209
POLR2E (UniProt P19388) 0.027
PDE4DIP (UniProt E9PS60) 0.047
PAN2 (UniProt Q504Q3) 0.101
PSMB9 (UniProt P28065) 0.114
PIGH (UniProt Q14442) 0.06
PRKCE (UniProt Q02156) -0.051
PSD3 (UniProt Q9NYI0) -0.019
POLR2M (UniProt Q6EEV4) 0.13
PSMA3 (UniProt H0YJ03) 0.115
PCF11 (UniProt O94913) -0.014
